Results filed as inconclusive are left out. A call without a number means that no potency is given here. Active and inactive are the calls of the source. The call rests on the fitted dose curve; in most records, active means well fitted inhibition curve with a large enough effect; inconclusive means small, poorly fitted or top-dose-only effect; inactive means flat fitted curve, though single readings scatter.
Potency means the concentration at half of the fitted maximal effect.

The nature of this experiment: qHTS to identify inhibitors of the type 1 interferon - major histocompatibility complex class I in skeletal muscle: primary screen against the NCATS Pharmaceutical Collection (AID 1347407).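 Further: luminescence of HiBiT knocked into endogenous HLA-B as interferon-induced MHC class I level.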 Particulars: human skeletal muscle cells, IFN-b-induced MHC-I HiBiT luminescence, 24 h; series mostly up to 45.9 µM. The method in brief:
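HLA-B HiBiT myoblasts, dexamethasone-free growth medium + 4 ng/ml IFN-b; compounds pinned 1 h after seeding, […] from 46 uM; 24 h, 37 C, 5% CO2; lytic HiBiT detection, 10 min RT, luminescence.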
Background: In qHTS, concentration-response curves come from the screen itself.
As for `CC(CCc1ccccc1)NC(C)C(O)c1ccc(O)cc1` (stereo not drawn), the Potency result was “inactive”.
On the same count and under the same terms, the result for `CN1C[C@H](CNC(=O)OCc2ccccc2)C[C@@H]2c3cccc4c3c(cn4C)C[C@H]21` reads “inactive”.
Regarding `NCC(CC(=O)O)c1ccc(Cl)cc1` (stereo not drawn), the activity change, negative = inhibition was 3.65% [at 0.727 µM] (inactive).
In the case of `O=c1[nH]c2ccccc2n1CCCN1CCC(n2c(=O)[nH]c3cc(Cl)ccc32)CC1`, the Potency result is “inactive”.
On to `CCCN1CCC[C@@H]2Cc3[nH]ncc3C[C@H]21`, for which the Potency entry is “inactive”.
Still for that read-out and setting: the result for `N[C@@H](Cc1ccc(N(CCCl)CCCl)cc1)C(=O)O` reads “inactive”.
`NCCc1cc(O)c(O)cc1O`: the Potency entry is “inactive”.
As for `CCC1(C2=NCCN2)Cc2ccccc2O1` (stereo not drawn), the Potency result was “inactive”.
For the compound `Cc1ccc(S(=O)(=O)N[C@@H](CCCCN)C(=O)CCl)cc1`, the Potency entry was “inactive”.
Still for that read-out and setting: to `CCCN1CCC[C@@H]2Cc3nc(N)ncc3C[C@H]21` belongs “inactive”; to `c1ccc(C2CC2)c(OCC2=NCCN2)c1`, “inactive”.
`CC(C)=CCOc1c2occc2cc2ccc(=O)oc12`: the Potency entry is “inactive”.
With `Cc1ncc(CNC(=O)N(CCCl)N=O)c(N)n1`, the Potency entry is “inactive”.
On to `NCC1(CC(=O)O)CCCCC1`, for which the Potency result was “inactive”.
On to `N#CC(C#N)=Cc1ccc(O)c(O)c1`, for which the Potency result was “inactive”.
Turning to `NN=C(N)N`, the Potency entry was “inactive”.
For `CC[C@@H](CO)NC(=O)[C@@H]1C=C2c3cccc4[nH]cc(c34)C[C@H]2N(C)C1`, the Potency entry was “inactive”.
For the compound `COc1ccccc1N1CCNCC1`, the Potency result is “inactive”.
Regarding `Cc1cccc(C)c1NC(=O)CN1CCCC1=O`, the Potency entry was “inactive”.
Regarding `C[C@@H]1O[C@@H](O[C@H]2C[C@@H](O)[C@]3(CO)[C@H]4[C@H](O)C[C@]5(C)[C@@H](C6=CC(=O)OC6)CC[C@]5(O)[C@@H]4CC[C@]3(O)C2)[C@H](O)[C@H](O)[C@H]1O`, the Potency was 52.8 nM (active).
As to `Nc1ccncc1`, the Potency entry was “inactive”.
`Cc1cccc(C)c1NC1=NCCCS1`: the Potency entry is “inactive”.
As to `CNCC(O)c1ccc(O)cc1` (stereo not drawn), the Potency result is “inactive”.
As for `Cn1c(CCCC(=O)O)nc2cc(N(CCCl)CCCl)ccc21`, the Potency entry was “inactive”.
Consider `CC(=O)[C@H]1CC[C@H]2[C@@H]3CC[C@H]4C[C@](C)(O)CC[C@]4(C)[C@H]3CC[C@]12C`, for which the Potency entry was “inactive”.
Turning to `CC[C@@H](CO)NC(=O)[C@@H]1C=C2c3cccc4c3c(cn4C)C[C@H]2N(C)C1`, the Potency entry is “inactive”.
Consider `CC(=O)[C@H]1CC[C@H]2[C@@H]3CC[C@H]4C[C@H](O)CC[C@]4(C)[C@H]3C(=O)C[C@]12C`, for which the Potency result is “inactive”.
`CN(C)[C@@H]1C(=O)C(C(N)=O)=C(O)[C@@]2(O)C(=O)C3=C(O)c4c(O)cccc4[C@@](C)(O)[C@H]3C[C@@H]12`: the Potency result was “inactive”.
Regarding `COc1ccc(C(CN(C)C)C2(O)CCCCC2)cc1` (stereo not drawn), the Potency result was “inactive”.
Same read-out and setting: the result for `O=C1NCN(c2ccccc2)C12CCN(CC1COc3ccccc3O1)CC2` (stereo not drawn) reads “inactive”; that for `CC(=O)Nc1cc([As](=O)(O)O)ccc1O`, “inactive”; that for `NCC(O)c1ccc(O)cc1` (stereo not drawn), “inactive”.
In the case of `CN(C)CCc1ccc(O)cc1`, the Potency result was “inactive”.

The values are drawn from PubChem BioAssay (NCATS).
